# Laboratory results as given in ChEMBL document CHEMBL3433997, “St. Jude Leishmania screening dataset” (2016).
# Molecular target: Hexose transporter 1 (Plasmodium falciparum) (UniProt O97467)
# Test: ST_JUDE_LEISH: Cytotoxicity at 2uM final concentration against transgenic Leishmania Mexicana promastigotes LmPfHT that are glucose transport deficient and complemented with the Plasmodium falciparum hexose transporter. Activity is measured by DNA content using SYBR green in vitro
# Assay type: functional
row,Structure (SMILES),inhibition
1,O=C(Nc1cccc(CN2CCCN(Cc3ccc4c(c3)OCO4)CC2)c1)c1ccc2ccccc2c1,1.31%
2,CN(C)CCNC(=O)c1cc2c(-c3ccc(Cl)cc3)nn(C)c2s1,2.13%
3,CCc1nc(N)nc(N)c1-c1ccc(F)c(F)c1,5.22%
4,CCN(CC)CCNc1ccnc2c3ccccc3n(C)c12,0.22%
5,CC(=O)Oc1c(C2CCN(CCCCNC(=O)c3ccc(NC(=O)c4ccc(Cl)cc4)cc3)CC2)ccc2c1CCCC2,6.32%
6,O=C(NCc1ccc(F)cc1)Nc1cccc(-c2ccc(-c3nc4ccccc4[nH]3)cc2)c1,0.3%
7,O=C(Nc1cc(Cl)ccc1O)c1cnn2c(C(F)(F)F)cc(-c3cccs3)nc12,4.71%
8,O=C(Nc1ccc(-c2ccccc2)s1)N[C@H]1CCN(Cc2ccc(OCCCN3CCCCC3)cc2)C1,1.34%
9,CCCc1ccc(NC(=O)c2cccc(CN3CCCN(Cc4cccc(C#N)c4)CC3)c2)cc1,-0.3%
10,Cc1nnsc1C(=O)Nc1cccc(-c2ccc(-c3nc4ccccc4[nH]3)cc2)c1,9.93%
11,O=C(NCCCCN1CCC(c2ccc3c(c2OCCOCCO)CCCC3)CC1)c1ccc(-c2ccc(C(F)(F)F)cc2)cc1,2.47%
12,COc1ccc(C(=O)NCCCCN2CCC(c3ccc4c(c3OC)CCCC4)CC2)cc1-c1ccc(C(F)(F)F)cc1,0.84%
13,CS(=O)(=O)c1ccc(-c2cnc(N)c(-c3cccc(O)c3)c2)cc1,6.49%
14,Cc1noc(C)c1-c1cccc(CNCc2cccc(-c3ccc(-c4nc5cccc(C)c5[nH]4)cc3)c2)c1,1.4%
15,COC(=O)C(c1ccc(NC(=O)[C@H](CC(C)C)NC(=O)OC(C)(C)C)cc1)c1ccc(NC(=O)[C@H](CC(C)C)NC(=O)OC(C)(C)C)cc1,0.91%
16,Cc1ccccc1C1CCN(c2ccc(C(=O)Nc3ccc(F)cc3)cn2)CC1,-0.36%
17,FC(F)(F)c1ccc(-c2cncc(-c3ccc(C(F)(F)F)cc3)n2)cc1,-1.14%
18,COc1c(C2CCN(CCCCNC(=O)c3ccc(-c4ccc(Cl)cc4)cn3)CC2)ccc2c1CCCC2,-0.19%
19,CCOc1ccc(NC(=O)c2cn3nc(-c4ccc(OCC)cc4)cc3nc2C2CCNCC2)cc1,2.58%
20,Cc1ccc(NC(=O)Nc2ccc(S(=O)(=O)c3ccc(NC(=O)Nc4ccc(C)c(Cl)c4)cc3)cc2)cc1Cl,-0.49%

row,Structure (SMILES),inhibition
1,O=C(Nc1cccc(-c2ccc(-c3nc4cc(F)ccc4[nH]3)cc2)c1)c1csnn1,11.9%
2,COc1ccc(CN(C)CCCc2ccc(NC(=O)c3cc4ccccc4[nH]3)cc2)cc1OC,1.65%
3,COc1ccccc1C1CC(c2ccccc2)=NN1C(=O)c1ccccc1 (stereo not given),-0.25%
4,CC(C)(C)c1ccc(S(=O)(=O)Nc2cc(Cl)ccc2Cn2ccc(N3CCNCC3)nc2=O)cc1,-3.39%
5,COc1ccc(CNCc2ccccc2)cc1-c1ccc(OC)c(S(=O)(=O)NCCN2CCCC2)c1,-0.09%
6,COc1cccc2c1CCN(CCN1CCC(CNC(=O)c3ccc(-c4ccc(C#N)cc4)cc3)CC1)C2,3.84%
7,CC(C)C(=O)NC(Nc1ccc([N+](=O)[O-])cc1)C(Cl)(Cl)Cl (stereo not given),3.53%
8,CC(Cc1ccc(OCCN2CCN(c3cccc(Cl)c3)CC2)cc1)NCC(O)c1cccc(Cl)c1 (stereo not given),0%
9,COc1ccc(CN2CCCN(Cc3cccc(NC(=O)c4ccc5ccccc5c4)c3)CC2)cc1,1.71%
10,Cc1cccc2nc(-c3ccc(-c4ccc(NC(=O)C5CCN(C)CC5)cc4)cc3)[nH]c12,5.28%
11,Cc1cc(-c2ccc(NC(=O)N3CCc4cc(Br)c(N5CCN(C)CC5)cc43)cc2)ccc1C#N,18.9%
12,O=C(/C=C/c1ccc(Cl)c(Cl)c1)NCCCCCN1CCC(CCNC(=O)c2snnc2-c2ccccc2)CC1,4.7%
13,COc1ccccc1-n1ccnc1SCC(=O)Nc1cccc(C(F)(F)F)c1,1.61%
14,COc1ccc(-c2cccc(NC(=O)c3ccc(Cl)cc3)c2)cc1CN1CCC(O)CC1,0.09%
15,O=c1cc(NCCCNCc2ccc(C(F)(F)F)s2)[nH]c2ccccc12,0.6%
16,Cc1cc(F)ccc1[C@H]1C[C@H](N2CCOCC2)CCN1C(=O)N(C)[C@@H](C)c1cc(C(F)(F)F)cc(C(F)(F)F)c1,0.17%
17,CCCCCCN1CCC(NCc2ccc(Cl)cc2)CC1,7.61%
18,COc1cc2nc(N3CCC(CNC(=O)c4ccc(-c5ccc(C(=O)N(C)C)cc5OCCN(C)C)cc4)CC3)nc(N)c2cc1OC,0.98%
19,CCC(C)NC(=O)CN1CN(c2ccccc2)C2(CCN(C(=O)c3ccc4ccccc4c3)CC2)C1=O (stereo not given),-0.53%
20,Cc1ccc(Nc2nc(N/N=C/c3ccccc3[N+](=O)[O-])nc(Nc3ccc([N+](=O)[O-])cc3)n2)cc1C,8.51%
